Only some compounds are listed: those with a hit (about 6.2% of all), similar ones and a draw of the others.
KB-3-1 cytotox: qHTS assay for MDR1-selective chemotherapeutics: Primary screen using the parental adenocarcinoma cell KB-3-1 | KB-3-1 viability, CellTiter-Glo ATP luminescence, 72 h | Potency, µM (highest dose often 46.1 µM), actives largely listed as cytotoxic | 1.4% of 400,000 active; further: on the % scale 0 is the no-effect control and ±100 the full control effect; nearly all actives have a fitted effect of over 60% in size
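Parental KB-3-1 adenocarcinoma cells in phenol-red-free DMEM with 10% FBS were pin-treated with compounds at several concentrations, incubated 72 h at 37 °C, and viability read by CellTiter-Glo luminescence; concentration-effect curves were fitted after normalization.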
KB-V1 cytotox: qHTS assay for MDR1-selective chemotherapeutics: Primary screen using the drug-selected MDR subline cells KB-V1 | KB-V1 MDR cells viability, CellTiter-Glo, 72 h | Potency, µM (highest dose often 46.1 µM), actives largely listed as cytotoxic | 3.4% of 400,000 active | AID 1347076, 2019; further: on the % scale 0 is the no-effect control and ±100 the full control effect; nearly all actives have a fitted effect of over 60% in size
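Following 72 h at 37 degrees C with compound, KB-V1 cell viability was read by CellTiter-Glo luminescence, medium being phenol-red-free DMEM plus 10% FBS; concentration-response parameters came from normalized, curve-fitted qHTS data.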
ATXN2 expr inh: Primary qHTS for Inhibitors of ATXN expression | 0.72% of 360,000 active | Potency, µM (highest dose often 57 µM), without a hit: at the highest dose activity change, negative = inhibition, actives largely listed as inhibitors | HEK-293 ATXN2-luciferase reporter, luminescence, 24 h; further: on the % scale 0 is the no-effect control and ±100 the full control effect; nearly all actives have a fitted effect of over 55% in size
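qHTS (up to 57 uM final) was run with 24 h compound exposure of reporter cells at 37 °C. Each well was multiplexed: SteadyGlo luminescence measured ATXN2-luciferase expression after a fluorogenic Gly-Phe-AFC viability readout (25 uM final).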
HT1080-NT tox: qHTS for induction of synthetic lethality in tumor cells producing 2HG: qHTS for the HT-1080-NT fibrosarcoma cell line. HT-1080-NT fibrosarcoma viability, CellTiter-Glo ATP luminescence, 48 h. Potency, µM (series often up to 46.1 µM), without a hit: at the top dose activity, negative = less viability, actives largely listed as cytotoxic. 1.6% of 360,000 active. AID 686970, 2013;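 further: NT is the 2HG producing partner of a matched IDH1 knockdown line; 0% = DMSO-treated cells and -100% = media-only wells without cells; nearly all actives have a fitted effect of over 55% in size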
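Luminescent CellTiter-Glo readout after 48 hours of compound exposure at 37 degrees C defined viability of HT-1080-NT cells. Activity was normalized to DMSO wells and cell-free media wells; concentration-response curves were fitted and assigned curve classes.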
S2 tox: Viability Counterscreen for Primary qHTS for Inhibitors of ATXN expression. AID 651635, 2014. S2 cells (HEK-293 line with an ATXN2-luciferase reporter) viability, CellTiter-Fluor protease fluorescence, 24 h. Potency, µM (highest dose often 56.7 µM), hits mostly cytotoxic. 0.49% of 400,000 active; further: nearly all actives have a fitted effect of over 40% in size
HT1080 IDH1KD tx: qHTS for induction of synthetic lethality in tumor cells producing 2HG: qHTS for the HT-1080-IDH1KD cell line. HT-1080 IDH1 knockdown viability, ATP luminescence, 48 h. Potency, µM (highest dose often 46.1 µM), for inactives: at the top dose activity, negative = toxicity, most hits filed as cytotoxic. 2% of 360,000 active. AID 686971, 2013;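 further: 0% = DMSO wells and -100% = cell-free medium wells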
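Using the IDH1-knockdown HT-1080 line run in the same batch and compound series as the NT line, viability after 48 h at 37 °C was determined by CellTiter-Glo luminescence and expressed as % activity.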
An asterisk follows results filed as active; i = inactive; u = inconclusive; x = not tested or not shown; [ ] = dose if it differs, or a comment. The call rests on the fitted dose curve; in most records, active means well fitted curve in the direction sought with a large enough effect; inconclusive means small, poorly fitted or top-dose-only effect, or another doubt; inactive means no such curve, though single readings can be large; an effect the other way counts as inactive or inconclusive. Potency means the concentration at half of the fitted maximal effect.

SMILES	KB-3-1 cytotox	KB-V1 cytotox	ATXN2 expr inh	HT1080-NT tox	S2 tox	HT1080 IDH1KD tx
COc1ccc(/C=N/NC(=O)Cn2cnc3ccccc3c2=O)cc1	i	3.3µM*	-3%	5%	i	4%
FC(F)(F)c1cccc(NC(=S)Nc2cccc(NC(=S)Nc3cccc(C(F)(F)F)c3)n2)c1	u	u	u	u	i	23µM*
COc1ccccc1C(=O)N1CCOc2ccc(CN3CCN(Cc4ccccn4)CC3)cc2C1	x	x	x	x	i	x
Cc1ccc2nc3c(cc(C(N)=S)c(=N)n3CCCOC(C)C)c(=O)n2c1	u	u	-29%	u	x	11µM*
FC(F)Sc1ccc(NC(=S)NC2CCCC2)cc1	i	u	28%	-9%	i	-17%
Cc1c(C(=O)Nc2cccc(C#N)c2)sc2nc3n(c(=O)c12)CCCCC3	i	i	x	x	x	x
Cc1ccc(S(=O)(=O)N(Cc2ccc(Cl)cc2)c2ccccc2C(=O)NCc2ccco2)cc1	i	18µM*	-24%	-5%	u	-17%
N/C(Cc1cccc2ccccc12)=N\OC(=O)c1ccccc1F	x	x	-8%	0%	i	-14%
COc1ccc(C(=O)CC(Nc2ccc([N+](=O)[O-])cc2)c2ccc(OC)cc2)cc1 (stereo unspecified)	i	10µM*	6%	-9%	i	u
Cc1ccc2c(=O)cc(C(=O)Nc3c(C(=O)c4ccc(F)cc4)oc4ccccc34)oc2c1C	i	u	-2%	x	i	x
O=[N+]([O-])c1cccc(C=NN=C2c3ccccc3-c3ccccc32)c1	i	21µM*	-16%	-2%	i	14%
Cc1cc2c(cc1CC(=O)c1sccc1S(=O)(=O)Nc1onc(C)c1Cl)OCO2	x	x	-4%	x	i	x
CCOC(=O)N1CCc2cc(OC)c(OC)c3c2c1cc1cc(OC)c(OC)cc13	4.1µM*	2.3µM*	19%	u	u	16µM*
OCCN1CCN(c2ncnc3c2c(-c2ccccc2)cn3-c2ccc(F)cc2)CC1	i	i	-11%	u	i	18µM*
O=C(NC(=S)Nc1ccc(Cc2ccncc2)cc1)c1ccccc1	u	18µM*	1%	-14%	i	-28%
CCC(CC)NC(=O)c1cccc(Oc2ccccc2)c1	i	23µM*	3%	-9%	i	-7%
COCCOC(=O)C1=C(C)N(Cc2ccccc2)C(=O)NC1c1ccc(OC)cc1 (stereo unspecified)	i	13µM*	-23%	-17%	i	-10%
CCOc1ccc(NC(=O)c2ccc(F)c(S(=O)(=O)N3CCCC3)c2)cc1	u	u	x	-17%	u	-24%
Brc1cc2c(cc1Br)OCCOCCOCCOCCO2	i	i	-18%	-3%	i	0%
COc1ccc(-n2nc(C(=O)NCC(=O)NC(C)C)c3ccccc3c2=O)cc1Cl	i	i	x	0%	i	1%
Cc1ccc(C)c(NC(=O)CCC(=O)N/N=C/c2cc([N+](=O)[O-])ccc2O)c1	u	u	u	-16%	i	u
CCOC(=O)c1ccccc1NC(=O)N(C)CCc1c(C)nn(CC)c1C	i	i	20%	x	u	x
Cc1ccc(CNC(=O)Cc2ccc(-n3c(=O)[nH]c4ccsc4c3=O)cc2)cc1	1.3µM*	i	-14%	3.7µM*	i	4.1µM*
CCN(CC)S(=O)(=O)c1ccc(-c2nnc(SCC(=O)N3c4ccccc4CC3C)o2)cc1 (stereo unspecified)	i	u	u	-15%	i	-2%
COCCSc1nnc(NC(=O)Cc2ccccc2OC)s1	i	18µM*	0%	14%	i	17%
